Data published in the supplement of paper PMC3334620.
In all, about 33,000 sequences were measured (“E-score (-0.5 to 0.5)”: median about -0.016, highest 2% from about 0.31 on). Shown is part of a subset that was picked to be rich in the highest values.

Target: Cst6 (UniProt P40535)
Experiment: PBM E-score (8-mer binding enrichment) (E-score (-0.5 to 0.5)); higher = stronger / more preferred TF binding
Conditions: protein concentration: 200 nM; construct: GST-DNA-binding domain
Procedure, shortened: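 Each ungapped eight-base word and its reverse complement, pooled, received an E-score from the Universal PBM Analysis Suite. Underlying scans, normalised with masliner, recorded fluorescent anti-GST bound to GST-tagged yeast transcription factors. These were applied at about 100-200 nM to universal all-10-mer Agilent arrays double-stranded by primer extension.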

Chain of UniProt P40535 (P40535 whole entry): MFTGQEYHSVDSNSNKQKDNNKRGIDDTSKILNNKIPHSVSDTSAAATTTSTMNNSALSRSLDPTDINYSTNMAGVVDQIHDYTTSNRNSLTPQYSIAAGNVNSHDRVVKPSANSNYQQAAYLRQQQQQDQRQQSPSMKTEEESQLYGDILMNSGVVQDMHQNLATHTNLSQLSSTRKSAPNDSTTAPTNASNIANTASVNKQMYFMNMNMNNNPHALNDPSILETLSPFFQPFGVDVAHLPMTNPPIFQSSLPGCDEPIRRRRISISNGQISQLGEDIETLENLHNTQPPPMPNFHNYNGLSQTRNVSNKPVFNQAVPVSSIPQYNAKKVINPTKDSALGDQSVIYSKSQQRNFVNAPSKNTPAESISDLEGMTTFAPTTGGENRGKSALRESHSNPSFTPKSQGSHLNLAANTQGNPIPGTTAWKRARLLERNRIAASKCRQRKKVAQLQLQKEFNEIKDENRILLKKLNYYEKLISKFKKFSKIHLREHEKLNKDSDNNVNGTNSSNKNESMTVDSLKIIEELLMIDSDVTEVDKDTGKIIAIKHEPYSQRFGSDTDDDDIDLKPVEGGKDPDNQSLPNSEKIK

Sequence	PBM E-score
AACCACCA	0.00505
ATCTGGGA	-0.197
ATTAAATA	0.267
ACGCCGAA	0.0504
CGTGTGGA	-0.153
CGTCACAG	0.424
GGGAAAGA	-0.0768
GGGACTCA	-0.353
ACCCCCCC	-0.357
ATGAGGTA	0.312
AATTATTG	0.252
CCATCAAG	-0.165
CACCATTC	0.0213
CACAACCA	0.124
CCCATAAA	-0.0662
GGACGACA	0.0793
ATCATACA	0.268
ATACGGCC	0.138
AGTATGGG	-0.162
CATTTCCA	0.143
TCCTTGAA	-0.0366
ACGACGTG	0.061
AGTTGACA	0.191
CCATTCTA	-0.0992
CATGACAA	0.14

Sequence	PBM E-score
AGTATGAT	0.235
ATACCCTG	-0.0744
AAGTGACC	-0.131
CCGGCGCG	-0.0219
GCGGAAAA	0.17
AGGCTGCG	-0.225
ACGTATTA	0.33
ATTACATG	0.245
AATCTGAG	-0.0919
CGTATGAA	0.319
AATTGCGC	0.309
CGAGACTA	0.0119
CCCCTTAA	-0.212
ATCATTTA	0.335
CAGTAGAG	-0.0984
AGGCGGCA	0.119
CCATATTA	0.0718
ATGCAAAA	0.22
ACGGCAGA	0.064
CATCATCG	0.333
GAAAATTA	0.195
AACTTGCT	-0.117
CCGCAACA	0.113
GAATGACA	0.259
GAATAAAA	0.216

Sequence	PBM E-score
CACGGCAA	0.302
TCGCCTAA	-0.0175
ACTCTTGA	-0.103
CCTTCCGA	-0.149
GACACTAC	0.0584
CGCCTCAG	0.00359
GTAACGTA	0.302
GCGGCAGC	-0.104
CACGCTAC	-0.134
AAGTGAAG	-0.0822
CGGCTGGC	-0.28
TGACAACA	0.346
ATACGCAA	0.283
AGTAATGC	0.0951
AACAAATA	0.242
AGACGGCG	0.305
AGTCAATC	0.0291
CGGATGAA	0.127
ACCGTCCC	-0.173
GGTGATGA	0.362
CTCTCAAG	-0.14
ACACGGCG	0.394
AAATTTAT	0.234
GCGCGGCA	0.264
TACGTATA	0.328

Sequence	PBM E-score
AAAATTAA	0.115
CGGAGAAA	-0.0341
CGTAATAC	0.366
CCCAAAAC	0.105
CAGATAAA	0.051
ATTTAAAA	0.258
TACTCCCA	-0.0234
AGTGACAC	0.274
CCCATGAA	-0.00568
CGGACGTC	0.252
GCCATGAC	0.284
CTGATGTA	0.326
CTCACCTC	0.0122
CGACAACA	0.243
CTGACATC	0.307
GACACGCC	0.0155
GACCTAAC	0.0894
GAGAGAGC	-0.197
CAAACGCG	0.0743
GGCACGTA	0.119
AATGATGA	0.334
ATGATGCG	0.296
ATTCTGAC	0.181
TTACGAAA	0.284
GTCATACA	0.317

Sequence	PBM E-score
CATCTGAA	0.037
CGTCACTA	0.459
ATGCCGTG	0.283
ACGCCGCC	0.124
ACGTCAGG	0.413
CAATATTC	-0.0581
CATACATG	0.0541
ATCCCTCG	-0.263
CTAAAGAG	-0.0139
AAACGTTG	-0.106
AATTATGG	0.0357
CGTACGTA	0.306
ATAATTAT	0.342
ATTATGAA	0.292
GATCATCA	0.163
ATCATCAG	0.259
AGAGTACC	-0.135
ACGTCATC	0.497
AAGCCGAC	-0.231
ATGAGCCG	0.0382
CGAGCTCA	-0.0803
ACAACCAC	0.133
ATTATGTG	0.228
AGAGGTTC	-0.11
AACAATCA	0.287

Sequence	PBM E-score
ATGACAAG	0.134
ATAGCTAT	-0.0877
ACGATGAC	0.387
CTGACGCC	0.119
ATTGGCAG	-0.165
TGCATCAA	0.154
CGTATGAG	0.133
GACATTGA	0.096
CACGTTAA	0.0603
GATACGGC	0.139
CATTCTGC	0.0305
CGAACGAA	0.0744
GCGTAAAA	0.0958
CTCATCAC	0.146
TCAACCCA	-0.0214
ATAGTCGA	0.168
AGGCGGCG	0.204
CCAGTGCA	-0.185
ATCGTCAA	0.223
AGCCGCAT	0.338
ATCACCAC	0.244
ATAGATGG	-0.129
TAGGCAGA	0.0434
ACGTAAAG	0.306
TCGCTCAA	-0.091

Sequence	PBM E-score
ACTCACCA	0.043
AGTCCCCC	-0.43
CTTCCCAC	0.0313
CGTCATTC	0.467
AGGTATGC	0.111
CACGTACA	-0.0529
ATGTGACG	0.433
ACAATTAT	0.289
ACCTTTGA	-0.156
GGTGCGTA	-0.062
ACCGACGA	-0.0237
TTAGGCAA	-0.00879
AATGTCGT	0.195
CAAATGAC	0.248
GGACGCAA	0.0196
AAATACAC	0.141
GATATGAC	0.273
AATGATTA	0.344
GATGACGC	0.473
AATCATCC	0.113
GTATTGAC	0.148
CCGCCGTA	0.0871
CCGTCAAG	-0.129
ACCCCTTG	-0.33
GGAAATGA	0.195

Sequence	PBM E-score
CAGCGCCC	-0.0102
AGTCATCA	0.0814
CCTCATGC	-0.15
AATAATAT	0.305
GGTACGAA	0.0828
ATGCCACG	0.00475
TGGTCACA	0.0201
GCATCACC	0.231
CGACGGAA	-0.188
TCTGGCCA	-0.0762
AATGATAA	0.347
CCTGCGCG	-0.0722
GGGTGCCA	-0.137
ATACATAA	0.258
CAGGATGC	-0.125
ATGCCGTC	0.323
TAAATTAA	0.127
CATCGTCC	0.14
ATCATGAC	0.446
TGTAATAA	0.329
AATCATCG	0.039
CGTAGATC	0.143
GGGACATA	-0.0929
AGTGACTC	0.0809
GCCGGAGC	-0.249

Sequence	PBM E-score
AAAATGAA	0.155
CCGTAAAC	0.0456
ACGATGTC	0.0231
AGGTGACA	0.278
ACAAAAAA	0.311
CCAATAAC	0.135
TGACGTAA	0.499
AGTGAACG	-0.0226
AAAATTAT	0.378
GTGCAGAA	0.0789
AATAAGAA	0.312
CAGACAGC	-0.185
AGCTATGA	0.101
CTACGTCA	0.493
AGACCTCA	0.022
GATGACGA	0.463
CGACGACA	-0.054
CGCTGGAC	-0.297
CCAGTTCA	0.0369
AGTAATTA	0.175
CACAGGAA	-0.0714
TCGAAGCA	-0.0376
AGTCAACC	-0.219
CACGGCGC	0.357
TGAACCAA	0.184

Sequence	PBM E-score
AGGCGGTA	-0.225
ATGCCGAA	0.0887
AGGTCACC	0.0958
CTGTAAGA	0.0332
CTCACATC	0.0865
CACAATCA	0.17
CCTCGTCA	0.308
TAATATAA	0.358
CCGTAAAA	0.0767
ACTCACGA	-0.053
ATATAATA	0.31
CAACGTAC	0.0567
CTACGTAG	0.137
AGTCGTAT	-0.0183
TGCTAGCA	0.0927
CTTCCATC	-0.0839
AATATTGT	0.306
AGGTTCGC	-0.315
AACGTTAC	0.137
AGTATGAA	0.0821
AAAGATGT	0.13
AATGAAAG	0.168
AAAATTAC	0.257
ACTGACGA	0.201
CATCCAGC	-0.0585

Sequence	PBM E-score
ACCGGATA	-0.0988
AACGAAAT	0.156
GGGATGAC	0.221
AGGCGCCT	0.207
AGACGCAT	-0.0757
CATATATG	0.341
TATCATAA	0.144
CGGCCTCA	-0.0129
TGCGTCAA	0.318
AGATGACT	0.0398
AAATTATC	0.308
ACGTCATA	0.494
AACGTAAG	0.306
GCTGGTCC	-0.241
AATATTAG	0.185
GTAAGTCA	0.132
GATTACGA	0.364
CTCATCAA	0.134
CAGCCTTA	-0.254
GGTCACAC	-0.0298
AATATATG	0.171
CCGACGTA	0.0226
AATACGGG	-0.0401
ATATAAAC	0.295
GTCATTAA	0.394

Sequence	PBM E-score
ACTGTGTA	-0.043
TGACATCA	0.496
AATAGCCC	-0.132
AAATGAAA	0.322
CTTACGTA	0.466
AGCTTTAA	0.127
AGTTGATA	0.103
CAGGGTGG	-0.23
ACTTGCTC	-0.198
CGGATAAG	-0.118
CATTGACA	0.0835
ATTTTATA	0.321
TAACATCA	0.399
TGATATCA	0.426
CGTCTACC	-0.0234
GCCGTCAC	0.334
ATCAAATA	0.0992
CCTGACAC	0.029
GACGTATA	0.322
ACTAATTA	0.351
CTCAGTAC	-0.0935
TCATGAGA	0.214
ACGCGTCT	-0.0602
AATTTTAC	0.326
ACGGCACG	0.348

Sequence	PBM E-score
TCGGACAA	0.0914
ATTACGTA	0.49
AATGTCAA	0.102
AGTTACGC	0.0936
GGTCAATA	0.0678
CCATTACC	-0.00808
CTCATGAG	0.079
CAGTGACC	-0.0895
CTAAATTA	0.262
AACGTAGC	0.0195
CTTATGCC	0.0646
CATACTCC	0.0426
CATGATAA	0.155
TCGTAACA	0.129
CGTCAGAG	0.365
GTTTAATA	0.202
GGAAGGCC	-0.136
GATGACTA	0.171
CTAACAGC	-0.00671
ACTATGTC	0.0789
ATTGATTA	0.308
ATTGAGCC	0.197
CCAAGGAG	-0.0523
CCAAAAAA	0.279
CCTCATCC	-0.272

Sequence	PBM E-score
TCGTAAGA	0.00239
ACAAAAAT	0.279
AATAATAC	0.197
AATGACGG	0.35
ATCTGCTG	0.0566
ATGTAAAT	0.309
AACATAAT	0.246
GTAATTTA	0.333
CATTCGTC	0.148
CTGCTTAC	0.00293
GCAGTTCA	0.0321
CCTCGTCC	-0.35
ACCAAACA	0.277
CTGCATCC	-0.101
CTGAAATC	0.0366
CTTCCAAC	-0.0988
AGACGTAT	0.144
GTCATCCA	0.383
ATAAGAAA	0.327
CGTTCTTA	0.0793
